NPC1 prom act: qHTS Assay for NPC1 Promoter Activators | Potency, µM (highest dose often 9.22 µM), hits mostly activators | AID 485313, 2010 | Huh7 NPC1 promoter luciferase reporter, 24 h | 320,000 tested, 2.4% active; also: nearly all actives have a fitted effect of over 60% in size
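Compounds in DMSO were transferred onto Huh7 NPC1-luciferase reporter cells pre-incubated 2 h; after 24 h at 37 °C, Amplite reagent was dispensed and luminescence recorded 10 min later.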
FLuc counter: qHTS profiling assay for firefly luciferase inhibitor/activator using purifed enzyme and Km concentrations of substrates (counterscreen for miR-21 project) | purified FLuc, Km substrates, luminescence inhibition | Luciferin 4-monooxygenase (Photinus pyralis), P08659 | 360,000 tested, 6.9% active | AID 588342, 2011 | Potency, µM (doses to about 57.5 µM), usual class: inhibitors; also: nearly all actives have a fitted effect of over 55% in size
Target sequence (P08659 whole entry, looked up): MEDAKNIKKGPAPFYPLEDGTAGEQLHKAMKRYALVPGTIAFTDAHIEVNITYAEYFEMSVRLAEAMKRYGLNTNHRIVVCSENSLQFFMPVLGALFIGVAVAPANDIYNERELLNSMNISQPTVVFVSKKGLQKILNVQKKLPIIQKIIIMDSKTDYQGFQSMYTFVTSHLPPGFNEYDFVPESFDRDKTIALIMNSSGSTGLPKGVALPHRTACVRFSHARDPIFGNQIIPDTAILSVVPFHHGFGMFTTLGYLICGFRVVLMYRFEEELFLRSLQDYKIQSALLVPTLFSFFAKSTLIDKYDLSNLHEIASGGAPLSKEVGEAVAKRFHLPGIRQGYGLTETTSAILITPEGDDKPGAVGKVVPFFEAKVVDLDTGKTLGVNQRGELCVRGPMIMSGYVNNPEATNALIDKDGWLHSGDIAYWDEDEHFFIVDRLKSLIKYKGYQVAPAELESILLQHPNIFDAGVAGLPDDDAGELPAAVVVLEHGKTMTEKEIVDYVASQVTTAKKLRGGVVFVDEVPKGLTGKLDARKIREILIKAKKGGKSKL
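Purified P. pyralis luciferase, 10 nM final, with Km-level 10 uM D-luciferin and 10 uM ATP in 50 mM Tris acetate pH 7.5, 10 mM Mg acetate, 0.01% Tween-20, 0.05% BSA; 6-point qHTS titration about 60 µM downward; luminescence read.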
ELG1 genotoxic: qHTS screen for small molecules that induce genotoxicity in human embryonic kidney (HEK293T) cells expressing luciferase-tagged ELG1; HEK293T ELG1-luciferase reporter, luminescence, 16 h; Potency, µM (titrated, usually from 46 µM), hits mostly activators; 330,000 tested, 1.3% active; also: nearly all actives have a fitted effect of over 60% in size
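Step 1: seed 2,000 HEK293T ELG1-luciferase cells per well. Step 2: add compound or DMSO, incubate 16 hr at 37 °C. Step 3: ONE-Glo, 30 min at room temperature, read luminescence.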
Rab9 promoter act: qHTS Assay for Rab9 Promoter Activators; Huh7 Rab9 promoter-luciferase reporter, luminescence, 24 h; Potency, µM (doses to about 9.22 µM), most hits filed as activators; 320,000 tested, 2.8% active; also: nearly all actives have a fitted effect of over 60% in size
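Using Huh7 cells stably transfected with Rab9 promoter–luciferase, compounds were incubated 24 h at 37 °C, 5% CO2; luciferase luminescence was read 10 min after reagent addition.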
SMN2 splice up: qHTS Assay for Enhancers of SMN2 Splice Variant Expression | 210,000 tested, 2.8% active | Potency, µM (series often up to 46.1 µM), usual class: activators | AID 1458, 2008 | HEK293 SMN2-luciferase splicing reporter, luminescence, 30-36 h; also: nearly all actives have a fitted effect of over 55% in size
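HEK293 cells carry an SMN2 […]–luciferase reporter in which exon 7 inclusion puts luciferase in frame. Cells were plated 10-12 h before compound addition, then incubated 30-36 h at 37C. ONE-Glo luminescence was read; sodium butyrate at 4.5 mM final served as control.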
A number is an active result; i = inactive; ? = inconclusive; nt = not tested or not shown; [ ] = remark or other dose. Hits are enriched below; roughly 7.4% of the tested compounds scored in any of these assays. Calls follow the shape of the dose curve; as a rule, active = well fitted curve in the direction sought with a large enough effect; inconclusive = small, poorly fitted or top-dose-only effect, or another doubt; inactive = no such curve, though single readings can be large; an effect the other way counts as inactive or inconclusive.

SMILES	NPC1 prom act	FLuc counter	ELG1 genotoxic	Rab9 promoter act	SMN2 splice up
COc1cccc2cc(C(=O)N3CCc4ccccc4C3)c(=O)oc12	i	17µM	?	i	i
Cn1ncc2c(Nc3ccc4ccccc4c3)ncnc21	?	11µM	?	3.2µM	nt
Cc1cc(C(=O)COC(=O)C2COc3ccccc3O2)c(C)n1CC1CCCO1 (stereo unspecified)	i	4.78µM	i	i	i
Cc1nn2c(-c3ccco3)ccnc2c1-c1ccc(Br)cc1	nt	9.5µM	nt	nt	i
COC(=O)c1ccccc1NC(=O)c1noc2c1CCC2	i	i	i	i	i
Cc1cc(-c2ccccc2)nc(N/N=C/c2ccccc2)n1	?	6.75µM	i	?	nt
COc1cccc(C(=O)N(C)CC(=O)Nc2ccc(F)c(F)c2F)c1	i	i	i	i	nt
O=C(COc1cccc(NC(=O)c2cccs2)c1)c1ccc(F)cc1	i	24µM	i	i	i
O=C1/C(=C\c2ccco2)SC(=S)N1Cc1ccccc1	i	i	i	i	i
CN1c2ccsc2/C(=N/Nc2ccc(F)cc2)CS1(=O)=O	?	19µM	?	?	?
Cc1nc2cc(Cl)ccc2c(=O)n1Cc1ccncc1	i	i	i	i	nt
COc1ccc(/C=C/C(=O)NC(=S)Nc2ccccc2)cc1OC	i	i	?	i	nt
NC(=O)CSc1nc(-c2ccccc2Cl)ns1	?	?	i	3.2µM	?
COc1ccc(NC(=O)c2ccc3nc(-c4ccccc4)c(-c4ccccc4)nc3c2)c(OC)c1	i	i	i	i	i
O=C(OCC(=O)N1CCCCCC1)c1ccccc1Br	2.2µM	5.4µM	?	1.8µM	nt
CCc1ccc2oc(-c3ccc(NC(C)=O)cc3)nc2c1	?	1.9µM	3.26µM	0.631µM	nt
Cc1cc(/C=C(\C#N)C(=O)NCc2ccco2)c(C)n1C1CCCC1	?	6µM	?	?	i
Cc1nnc(SCC(=O)Nc2cccnc2Cl)s1	i	i	i	i	nt
CCc1ccc(C2C(C#N)=C(N)N(N(C)C)C3=C2C(=O)CCC3)cc1 (stereo unspecified)	i	i	i	i	nt
CN(C)C=NC(=O)c1cc2c(n(-c3ccccc3)c1=O)CC(C)(C)CC2=O	nt	i	nt	nt	i
Nc1nc(SCCN2C(=O)c3ccccc3C2=O)n[nH]1	i	i	i	i	i
CC(=O)c1cc(-c2ccc(F)cc2)n(CC(=O)NC2CCC(C)CC2)c1C (stereo unspecified)	nt	i	nt	nt	nt
COc1ccc(CNC(=O)c2sc3nc4n(c(=O)c3c2C)CCCCC4)cc1	nt	19µM	nt	nt	nt
O=C1c2ccccc2NC(c2ccccc2)N1/N=C/c1ccccc1 (stereo unspecified)	2.5µM	?	i	2.5µM	25µM
O=C(NCCc1ccc(F)cc1)N[C@@H](Cc1ccccc1)C(=O)O	i	i	i	i	nt
SMILES	NPC1 prom act	FLuc counter	ELG1 genotoxic	Rab9 promoter act	SMN2 splice up
O=C(C1CCCO1)N1CCN(c2c3c(nc4cc(-c5ccc(F)cc5)nn24)CCC3)CC1 (stereo unspecified)	i	4.78µM	i	i	i
O=C(COC(=O)c1ccco1)NCc1ccccc1Cl	i	27µM	i	i	i
Nc1nc(CSc2ncn(-c3ccccc3)n2)cs1	2µM	11µM	?	1.3µM	16µM
C=CCN=C1NN=C(c2cc(C)n(CC=C)c2C)CS1	i	0.338µM	?	i	i
Cc1ccc(S(=O)(=O)c2nnn3c2nc(NC2CCCCC2)c2sccc23)cc1C	nt	i	nt	nt	nt
O=C(Nc1cccc(Br)c1)c1ccc2nc(N3C(=O)CCC3=O)sc2c1	i	17µM	i	i	i
CCOc1ccc(C(=O)Nc2ccc(N3CCN(C)CC3)cc2)cc1Br	i	6µM	i	i	i
CC(C)n1c2ccccc2c2nnc(SCC(=O)Nc3ccccc3C(=O)O)nc21	i	19µM	i	i	i
COc1ccc([C@@H](Nc2ncccn2)c2cc3c(cc2O)OCO3)cc1	nt	nt	nt	nt	i[9.22 µM]
O=C(CCn1nnc(-c2cccs2)n1)NCc1ccccc1Cl	i	i	i	i	i
C=CCN=C1NN=C(c2ccc3c(c2)OCCO3)CS1	1µM	0.675µM	0.58µM	0.447µM	i
Cc1ccc(CN2C(=O)CC(c3ccc(Cl)cc3)c3c(C)nn(-c4nc(C)cc(C)n4)c32)cc1 (stereo unspecified)	nt	i	nt	nt	nt
COc1cc(SC)ccc1C(=O)Nc1ccon1	?	13.5µM	?	2.82µM	?
Cc1ccc(-c2ccc(=O)[nH]n2)cc1	i	i	i	i	i
O=C(Cc1cc(=O)[nH][nH]1)N/N=C/c1ccccc1Cl	i	i	i	i	i
O=C(CCS(=O)(=O)c1ccccc1)NC12CC3CC(CC(C3)C1)C2	3.2µM	12µM	9.2µM	3.5µM	?
O=C(CC1CCCC1)Nc1nc2ccccc2[nH]1	3.5µM	9.5µM	16µM	2.8µM	13µM
CCOC(=O)c1c(C)oc2c1c(C(c1cccnc1)N1CCN(C)CC1)c(O)c1ccccc12 (stereo unspecified)	i	i[2.3 µM]	?	i	nt
Cc1ccc(NC(=O)c2ccc(S(=O)(=O)NCc3cccnc3)cc2)c(C)c1	i	i	i	i	nt
CC(C)(C)OC(=O)N1CCC(c2c(C(=O)N3CCN(c4ccc(Cl)cc4)CC3)cnn2-c2ccc(F)cc2F)CC1	nt	i	nt	nt	nt
COc1ccc(C(C(=O)NC(C)(C)C)N(C[C@H]2CC[C@@H]([C@@H]3CC[C@H](CO)O3)O2)C(=O)c2ccccc2)cc1 (stereo partly specified)	nt	nt	i	nt	nt
COCc1nc(-c2ccc(-c3ccc(OC)cc3)nc2OC)no1	i	?	i	i	i
C/C(=N/NC(=O)C(=O)N/N=C(/C)c1ccccc1)c1ccccc1	i	?	i	i	i
Cn1ccnc1SCc1cn2cc(Br)ccc2n1	0.32µM	3.8µM	?	0.56µM	?
COc1ccccc1Nc1nc2ccccc2[nH]1	?	9.5µM	i	?	i
SMILES	NPC1 prom act	FLuc counter	ELG1 genotoxic	Rab9 promoter act	SMN2 splice up
O=C(Nc1ccc2c(c1)OCO2)c1cncc(Br)c1	?	27µM	i	?	i
CC/C(=N\OC(=O)c1ccc(OC(C)C)cc1)c1ccc(C)cc1	i	?	i	i	i
O=C(/C=C/c1cccs1)Nc1ccc(S(=O)(=O)Nc2ncccn2)cc1	i	i	i	i	nt
CCn1cc(C(=O)Nc2ccc3c(c2)OCCO3)c2cc(OC)c(OC)cc2c1=O	i	i	i	i	i
Cc1[nH]n(C(N)=S)c(=O)c1N=Nc1ccc(S(=O)(=O)N2CCCC2)cc1	i	19µM	i	i	i
N#Cc1c(/N=C/c2ccc(-c3ccc(C(=O)O)c(Cl)c3)o2)sc2c1CCCC2	i	2.4µM	i	i	nt
COCC1CCN(C(=O)c2ccc(OC3CCN(Cc4ccccn4)CC3)cc2)C1 (stereo unspecified)	i	i	?	i	nt

From PubChem BioAssay
